Source: PubChem
SIRT5 block: inhibitors of human sirtuin-5 desuccinylase. Q9NXA8. AID 652115. hit rate 1.1% among 330,000. inhibition, % at 15 µM. Purified SirT5, succinyl-peptide AMC, trypsin-coupled fluorescence; in the data active = inhibition above about 15%
PDI inh: blocks human protein disulfide isomerase activity. P07237. PDI insulin aggregation turbidity, A650, 90 min. inhibition, % at 10 µM. hit rate 0.052% among 350,000. AID 588391;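 active = mean inhibition across replicates of 30% or more, whatever share of single replicates reach that level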
ERAP1 inh: inhibitors of human ERAP1 aminopeptidase; inhibition, % at 10.7 µM; hit rate 0.15% among 340,000; Q9NZ08; recombinant ERAP1, Leu-AMC fluorescence, 60 min;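 active = mean replicate inhibition of at least 30%, or all replicates individually reaching that 30% level; inactive = mean below 30% and not every replicate reaching it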;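 also: 0% = neutral control wells and 100% = L-leucinethiol positive control wells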
Target sequence (Q9NZ08 whole entry, looked up): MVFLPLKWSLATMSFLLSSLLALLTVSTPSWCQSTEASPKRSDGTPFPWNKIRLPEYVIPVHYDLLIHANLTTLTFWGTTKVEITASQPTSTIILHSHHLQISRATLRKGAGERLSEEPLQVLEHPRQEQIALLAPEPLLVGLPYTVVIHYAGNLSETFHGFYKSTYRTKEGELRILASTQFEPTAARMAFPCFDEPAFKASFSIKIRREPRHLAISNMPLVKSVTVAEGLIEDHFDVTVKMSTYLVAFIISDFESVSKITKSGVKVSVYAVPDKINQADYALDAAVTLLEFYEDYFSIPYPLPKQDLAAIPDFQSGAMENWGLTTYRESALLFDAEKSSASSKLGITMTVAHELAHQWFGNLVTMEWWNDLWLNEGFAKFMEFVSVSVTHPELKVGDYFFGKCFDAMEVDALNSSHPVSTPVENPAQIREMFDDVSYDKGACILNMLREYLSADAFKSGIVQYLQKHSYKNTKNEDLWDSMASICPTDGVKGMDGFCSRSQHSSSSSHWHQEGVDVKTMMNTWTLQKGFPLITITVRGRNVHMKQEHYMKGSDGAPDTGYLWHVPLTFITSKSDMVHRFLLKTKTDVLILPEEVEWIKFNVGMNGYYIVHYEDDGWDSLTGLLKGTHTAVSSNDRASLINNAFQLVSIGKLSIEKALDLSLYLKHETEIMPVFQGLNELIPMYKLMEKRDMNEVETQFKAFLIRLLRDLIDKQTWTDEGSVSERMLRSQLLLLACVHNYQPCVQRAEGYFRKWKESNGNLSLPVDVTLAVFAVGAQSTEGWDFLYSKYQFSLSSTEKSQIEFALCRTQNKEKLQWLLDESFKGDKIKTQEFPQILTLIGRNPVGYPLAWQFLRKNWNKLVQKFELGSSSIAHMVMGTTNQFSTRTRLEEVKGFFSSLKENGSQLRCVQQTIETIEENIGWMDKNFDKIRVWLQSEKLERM
HDAC3 inh: human HDAC3 inhibition. O15379. recombinant HDAC3, fluorogenic peptide/trypsin coupled, fluorescence. inhibition, % at 8.3 µM. hit rate 0.15% among 320,000. AID 2718; in the data active = inhibition above about 26%, passing the limit was not always enough
ERp5 inh: blocks human ERp5 reductase activity on insulin; hit rate 0.05% among 350,000; inhibition, % at 9.99 µM; ERp5 insulin aggregation, absorbance 650 nm, 90 min; Q15084;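 active = mean replicate inhibition above about 25%, with every replicate also reaching it, limit read from the data, passing the limit was not always enough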
* = called active by the depositor; u = inconclusive; x = not tested or not shown; ! = not active in a repeat. The full list was thinned out, with hits kept by preference.

SMILES | SIRT5 block | PDI inh | ERAP1 inh | HDAC3 inh | ERp5 inh
C[C@@H]1CN([C@@H](C)CO)C(=O)c2ccccc2-c2ccccc2CO[C@H]1CN(C)Cc1ccccc1C(F)(F)F | 27.6* | x | -2.7 | x | 7.9
Cc1ccc(NC(=S)NC(=O)c2cncc(Br)c2)cc1Cl | 29.2* | -7.9 | x | 4.7 | 4.9
Cc1ccc(S(=O)(=O)N2C(=O)[C@@H]3Cc4ccccc4CN3C2=O)cc1 | 17.0* | 10.8 | 1.4 | x | -0.7
Cc1ccc(S(=O)(=O)N(C)C[C@H]2Oc3ncc(-c4ccncc4)cc3C(=O)N([C@@H](C)CO)C[C@H]2C)cc1 | -0.9 | x | 1.7 | x | 0.5
C[C@@H]1CN([C@H](C)CO)C(=O)c2cc(C3=CCCC3)cnc2O[C@@H]1CN(C)C(=O)c1cccnc1 | -9.5 | x | 2.1 | x | -2.3
C[C@H]1CN([C@@H](C)CO)C(=O)CCCn2nncc2CO[C@@H]1CN(C)S(=O)(=O)c1ccc(F)cc1 | -0.8 | x | -1.3 | x | 7.2
CCOC(=O)C1(CCOc2ccccc2)CCN(Cc2ccc(OCCO)cc2)CC1 | 21.9* | 0.0 | 0.3 | 0.2 | 4.7
CC(=O)c1ccc(OC(=O)c2ccc(Br)o2)cc1 | x | -13.9 | x | 67.0* | x
CC(C)(Sc1ccc(CCN(CCCCC2CCCCC2)C(=O)NC2CCCCC2)cc1)C(=O)O | 25.8* | 5.3 | -0.6 | 0.1 | 5.6
CCC(=O)N1CCCCN2[C@H](C1)[C@H](c1ccc(-c3cccc(C(=O)N(C)C)c3)cc1)[C@@H]2CO | -8.8 | x | -1.2 | x | 4.7
CC(C)CN(C[C@H]1N[C@H](CO)[C@@H]1c1ccccc1)C(=O)C1CCCC1 | 7.5 | x | -1.2 | x | 2.2
CCN(C(=O)CN1C(=O)S/C(=C\c2cccc(OC)c2)C1=O)C1CCS(=O)(=O)C1 (stereo not drawn) | 15.7* | 12.1 | 3.4 | 7.4 | 3.8
Cc1cc(Cl)ccc1OCc1n[nH]c(=S)n1C1CCCCC1 | x | 32.2* | x | 2.1 | x
COc1ccc(S(=O)(=O)Nc2ccc3c(c2)C(=O)N([C@H](C)CO)C[C@H](C)[C@H](CN(C)C(=O)Nc2c(C)noc2C)OCCCC[C@@H](C)O3)cc1 | -0.1 | x | -2.6 | x | -3.9
CCNC(=O)[C@H]1[C@H](CO)[C@H]2Cn3c(ccc(-c4ccc(F)cc4)c3=O)[C@H]2N1Cc1cc(F)ccc1F | -3.0 | x | 1.2 | x | 1.7
COc1ccc(NC(=O)N(C)C[C@@H]2Oc3cc(C#CCC(C)C)ccc3S(=O)(=O)N([C@H](C)CO)C[C@H]2C)cc1 | 24.5* | x | x | x | -3.6
COc1cccc(NC(=O)C[C@@H]2CC[C@@H]3[C@@H](COc4ccc(NC(=O)C5CCOCC5)cc4C(=O)N3C)O2)c1 | 4.7 | x | -0.9 | x | -3.9
Cc1nc(S(=O)(=O)N(C)Cc2ccccc2)c(C#N)c(C)c1Cl | 17.3* | -5.8 | -1.0 | -3.5 | -5.7
COc1ccc(CN2CCC[C@]3(N[C@H](c4ccc(OC)cc4)[C@@H]4C(=O)N(C)C(=O)[C@@H]43)C2=O)cc1 | -6.7 | 2.4 | 1.0 | x | 4.2
CC(C)CC#Cc1ccc2c(c1)O[C@H](CN(C)Cc1cccnc1)[C@@H](C)CN([C@@H](C)CO)S2(=O)=O | 17.6* | x | x | x | 5.9
COc1ccccc1S(=O)(=O)N(C)C[C@H]1Oc2cc(C#CCC(C)C)ccc2S(=O)(=O)N([C@@H](C)CO)C[C@@H]1C | 0.6 | x | 5.9 | x | -3.4
COC(=O)CC1OCC=C2CN3CCC45C6=CC(=O)C(=O)C([N+](=O)[O-])=C6NC4C1C2CC35 (stereo not drawn) | 6.5 | 85.0* | -1.6 | x | 19.2
C[n+]1c(-c2ccccc2)cc2c(=Cc3ccccc3)c3ccccc3n21 | x | 7.6 | 3.6 | x | -4.9
COc1cccc(NC(=O)N2C[C@@H](O)COC[C@@H]3O[C@@H](CC(=O)NC4Cc5ccccc5C4)CC[C@H]32)c1 | -0.8 | x | x | x | -1.2
Cc1ccc2c(c1)[C@H]1[C@H](CO2)[C@H](c2ccccc2)[C@]2(C)C(=O)Nc3ccc(Cl)cc3C(=O)N12 | 16.3* | -3.8 | 0.7 | 1.9 | 1.9
SMILES | SIRT5 block | PDI inh | ERAP1 inh | HDAC3 inh | ERp5 inh
CC(C)NC(=O)N(C)C[C@H]1OCCCC[C@H](C)Oc2ccc(NC(=O)C3CCCCC3)cc2C(=O)N([C@@H](C)CO)C[C@@H]1C | -0.2 | x | 0.3 | x | -0.8
N#C[C@@H]1[C@H](c2ccccc2-c2ccccc2)[C@@H](CO)N1c1ncc(-c2ccccc2)s1 | -0.3 | x | 0.0 | x | 5.5
CCOC(=O)C1=C[C@@H](C)N(S(=O)(=O)c2ccc(C)cc2)[C@H]1c1ccccc1 | 2.1 | x | -1.3 | x | -8.5
C[C@@H]1CN([C@H](C)CO)C(=O)Cc2cc(NC(=O)Cc3ccccc3)ccc2O[C@@H]1CN(C)Cc1ccc(C(=O)Nc2ccccc2N)cc1 | 3.8 | x | -1.9 | x | 7.0
O=C(C[C@H]1CC[C@H](NC(=O)C2CCC2)[C@H](CO)O1)NC1CCC1 | -2.4 | x | -2.2 | x | -3.2
CCOC(=O)C1=C(C)NC(C)=C(C(=O)OCC)C1C | 4.1 | 0.0 | 33.7* | 8.5 | u
Cc1cccc(-c2ccc([C@@H]3[C@@H](CO)N4CCCCN(Cc5cncnc5)C[C@H]34)cc2)c1 | -1.8 | x | 0.3 | x | -0.9
C=CCN(c1ccccc1)S(=O)(=O)c1cccc(C(=O)Nc2ccncc2)c1 | 18.7* | 1.9 | 0.3 | x | 4.6
O=C(N[C@@H]1CC[C@H](CCNS(=O)(=O)c2ccc(Cl)cc2)O[C@H]1CO)c1cnccn1 | -6.4 | x | 0.1 | x | 2.1
C[C@H](CO)N1C[C@H](C)[C@@H](CN(C)C(=O)Nc2ccc3c(c2)OCO3)Oc2cc(C3=CCCC3)ccc2S1(=O)=O | 19.9* | x | -1.4 | x | 0.9
O=C(NC1CCCCC1)[C@H]1[C@H](CO)[C@H]2Cn3c(cccc3=O)[C@H]2N1CC1CCOCC1 | -1.5 | x | 1.9 | x | -0.2
O=C(C1CCC1)N1CC2(C1)[C@H](c1ccccc1)[C@H](CO)N2CC1CCCC1 | 0.9 | x | 1.0 | x | 0.4
Cc1noc(C)c1NC(=O)N(C)C[C@@H]1Oc2ncc(Br)cc2C(=O)N([C@@H](C)CO)C[C@H]1C | 30.5*! | 1.4 | -2.5 | x | 2.4
CC(C)CN(C[C@H]1N[C@H](CO)[C@@H]1c1ccccc1)C(=O)C1CCCCC1 | 21.5* | x | 1.1 | x | 2.2
COc1ccc(NC(=S)N2CCN(Cc3ccccc3)CC2)cc1 | 93.9* | 4.4 | 6.3 | 0.9 | 8.4
O=C(N/N=C/c1ccccc1F)c1ccccc1OCc1ccccc1 | 0.1 | 4.1 | 0.3 | 8.5 | -3.5
CN(C)CCNc1ccc2ncn3c4ccc(O)cc4c(=O)c1c23 | 1.1 | 4.1 | 33.3* | x | 5.1
O=C(CSc1n[nH]c(-c2ccncc2)n1)NC1CCS(=O)(=O)C1 (stereo not drawn) | x | -3.3 | x | 2.7 | x
O=C(c1ccccc1)n1nc(-c2ccccc2)nc1NCc1ccco1 | -1.5 | -0.3 | 0.8 | 38.0* | 0.0
O=C(C[C@@H]1C[C@H]2c3cc(NC(=O)C4CCC4)ccc3O[C@H]2[C@H](CO)O1)NCCN1CCCCC1 | 3.1 | x | 0.9 | x | 5.3
C[C@H](CO)N1C[C@H](C)[C@@H](CN(C)S(=O)(=O)c2ccc(F)cc2)OCCCC[C@H](C)Oc2ccc(NC(=O)C3CCCCC3)cc2C1=O | 6.4 | x | 1.5 | x | 2.7
